From PubChem BioAssay
Most compounds without a hit are left out; they make up all but 0.82% or so of the library.
Mtb BioA inh: M. tuberculosis BioA enzyme inhibitors, primary screen, biochemical, plate reader, single point, HTS. 7,8-diaminopelargonic acid synthase BioA (Mycobacterium tuberculosis). AID 602481, 2012. 360,000 tested, 0.096% active. inhibition, % at 9.99 µM. purified M. tuberculosis BioA enzyme; in the data active means inhibition above about 40%
Rv3671c protease: Rv3671c serine protease inhibitors, primary screen, biochemical, fluorescence polarization, M. tuberculosis H37Rv | P9WHR9 | inhibition, % at 5.96 µM | 320,000 tested, 0.048% active; in the data active means inhibition above about 38%;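 further: extracellular domain of Rv3671c used as enzyme; 0% = enzyme with DMSO and 100% = no enzyme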
Target sequence (P9WHR9 whole entry, looked up, the tested form may be a part): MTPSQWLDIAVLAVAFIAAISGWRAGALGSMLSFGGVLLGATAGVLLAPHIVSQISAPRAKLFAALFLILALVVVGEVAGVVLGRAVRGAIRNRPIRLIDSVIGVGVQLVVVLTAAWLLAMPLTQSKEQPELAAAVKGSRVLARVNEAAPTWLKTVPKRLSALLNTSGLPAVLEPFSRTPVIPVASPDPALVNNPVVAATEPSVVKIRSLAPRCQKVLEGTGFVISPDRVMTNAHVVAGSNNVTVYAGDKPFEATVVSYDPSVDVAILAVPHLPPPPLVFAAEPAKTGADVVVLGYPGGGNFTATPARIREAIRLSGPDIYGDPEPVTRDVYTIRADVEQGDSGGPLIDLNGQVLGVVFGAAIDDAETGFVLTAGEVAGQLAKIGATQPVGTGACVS
UGM FP inh: M. tuberculosis UGM enzyme inhibitors, primary screen, biochemical, fluorescence polarization, single point. purified UGM, fluorescence polarization probe displacement. inhibition, % at 10 µM. 320,000 tested, 0.06% active. AID 504406, 2011. UDP-galactopyranose mutase (Mycobacterium tuberculosis (strain ATCC 25618 / H37Rv)), …; in the data active means inhibition above about 10%, passing the limit was not always enough
RecA intein inh: Mtb RecA intein splicing inhibitors, primary screen, biochemical, fluorescence, HTS; cell-free RecA intein splicing; inhibition, % (test concentration not listed); 290,000 tested, 0.75% active; in the data active means inhibition above about 30%;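 further: 0% = vehicle wells and 100% = reference inhibitor control wells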
FadD28 binding: inhibitors of FadD28 bisubstrate probe binding, primary screen, biochemical, fluorescence polarization, single point; Mycobacterium tuberculosis FadD28 fatty-acid-AMP ligase; inhibition, % at 12.5 µM; 360,000 tested, 0.22% active; in the data active means inhibition above about 8.5%, passing the limit was not always enough
Yp Topo-I inh: Yersinia pestis topoisomerase I inhibitors, primary screen, biochemical, cleavage product accumulation, plate reader, single point. DNA topoisomerase I (Yersinia pestis CO92). Y. pestis Topo-I cleavage product accumulation. activity, % at 10 µM. 360,000 tested, 0.064% active; in the data active means activity above about 50%, passing the limit was not always enough
* hit, by the source's call.

For Cc1ccc(S(=O)(=O)/N=C2\C=C(Nc3ccc(O)cc3)C(=O)c3ccccc32)cc1 the results were Mtb BioA inh 1, Rv3671c protease -156, UGM FP inh 3, FadD28 binding inconclusive and Yp Topo-I inh -21.
Cc1noc(C)c1NC(=O)N(C)C[C@@H]1Oc2cc(C#CCC3CCCC3)ccc2S(=O)(=O)N([C@@H](C)CO)C[C@@H]1C was read as Mtb BioA inh -1.
`CN(C)C(=O)C[C@H]1C[C@@H]2c3cc(NC(=O)c4cccnc4)ccc3O[C@@H]2[C@@H](CO)O1` gave Mtb BioA inh 19.
O=C(c1ccncc1)N1C[C@H]2[C@@H](c3ccccc31)[C@H](CO)N2C(=O)c1ccncc1 was read as Mtb BioA inh -4.
For COc1ccc(NC(=S)NC(NC(=O)CCl)C(Cl)(Cl)Cl)c([N+](=O)[O-])c1 (centres undefined) the results were Mtb BioA inh -1, Rv3671c protease -9, UGM FP inh -1, RecA intein inh 55*, FadD28 binding -1 and Yp Topo-I inh -11.
Nc1ccc(-c2c3ccc(=O)cc-3oc3cc(O)ccc23)c(C(=O)O)c1 was read as Mtb BioA inh inactive, Rv3671c protease 5, UGM FP inh 45*, FadD28 binding 5 and Yp Topo-I inh 4.
Screening O=C(NN1C(=O)/C(=C/c2ccc(O)c(O)c2)SC1=S)c1ccccc1 returned Mtb BioA inh 6, Rv3671c protease -111, UGM FP inh -3, RecA intein inh -1, FadD28 binding 43* and Yp Topo-I inh -18.
For Cc1ccccc1OCCn1cc(C(=S)N2CCCC2)c2ccccc21 the results were Mtb BioA inh -3, Rv3671c protease -8, UGM FP inh 11*, FadD28 binding -2 and Yp Topo-I inh -1.
COc1ccc(C(=O)Nc2cccc([N+](=O)[O-])c2)cc1Br was read as Mtb BioA inh 1, Rv3671c protease 8, UGM FP inh 1, RecA intein inh -2, FadD28 binding -6 and Yp Topo-I inh -4.
Cc1ccc2nc(Nc3nc(CSc4nnc(C)s4)cc(=O)[nH]3)nc(C)c2c1 was read as Rv3671c protease 6, UGM FP inh 0, RecA intein inh -1, FadD28 binding -2 and Yp Topo-I inh 58*.
Screening O=C(NC(=S)NCc1nc2ccccc2[nH]1)c1ccccc1F returned Rv3671c protease -5, UGM FP inh -2, FadD28 binding 8.9* and Yp Topo-I inh -9.
O=C(Oc1ccc(C(=S)N2CCOCC2)cc1)c1ccc([N+](=O)[O-])cc1[N+](=O)[O-] was read as Mtb BioA inh -1, Rv3671c protease -7, UGM FP inh -1, RecA intein inh 46*, FadD28 binding 0 and Yp Topo-I inh -3.
CCNC(=O)C[C@@H]1CC[C@@H]2[C@@H](COc3ccc(NC(=O)C4CCCCC4)cc3C(=O)N2C)O1 was read as Mtb BioA inh 18.
Screening CCC(=O)N1C[C@H](C)[C@@H](OC)CN(C)C(=O)c2cc(NC(=O)Nc3ccccc3)ccc2OC[C@H]1C returned Mtb BioA inh 0.
Screening C[C@@H]1CN([C@@H](C)CO)C(=O)c2cccc(NS(=O)(=O)c3cccs3)c2O[C@@H]1CN(C)S(=O)(=O)c1ccccc1 returned Mtb BioA inh -3.
CC(C)CC#Cc1cnc2c(c1)C(=O)N([C@H](C)CO)C[C@H](C)[C@@H](CN(C)C(=O)C1CCOCC1)O2 was read as Mtb BioA inh 1.
CN1CCN(C(=O)C[C@@H]2CC[C@@H](NC(=O)Cc3ccccn3)[C@H](CO)O2)CC1 was read as Mtb BioA inh -3.
`C[C@H](CO)N1C[C@H](C)[C@H](CN(C)Cc2ccc(Oc3ccccc3)cc2)Oc2c(NC(=O)NC3CCCCC3)cccc2C1=O` gave Mtb BioA inh -3.
For COc1ccc(-c2cc(CNC(=O)CCl)on2)cc1 the results were Mtb BioA inh -4, Rv3671c protease 2, UGM FP inh -1, RecA intein inh 37*, FadD28 binding 0 and Yp Topo-I inh -11.
For N#Cc1c(N2CCCC(O)C2)nc(N)c2c(N)nc3c(c12)CC(=O)N3C12CC3CC(CC(C3)C1)C2 (centres undefined) the results were Mtb BioA inh -4, Rv3671c protease -93, UGM FP inh 4, RecA intein inh 30, FadD28 binding 25* and Yp Topo-I inh -6.
